This is a sample that favours compounds with a hit; in the whole collection about 4.7% have one here.
SKKanGAS inh – inhibitors of SKKanGAS S. pyogenes growth in kanamycin (SK-promoter or general growth effect) | inhibition, % at 7.5 µM | AID 1662 | 1.3% of 300,000 active | BacTiter-Glo, 6 h;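 active means mean replicate score, as percent of positive control median, at least 50; inconclusive means mean below 50 but one replicate at or above 50; inactive means mean and every replicate below 50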;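 further: strain carries kanamycin resistance gene driven by streptokinase promoter and grows in 40 µg/ml kanamycin; loss of luminescence reflects streptokinase promoter inhibition or plain growth inhibition; 0% = median of DMSO wells and 100% = positive control at its reference dose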
ATG4B inh – blocks human ATG4B protease cleavage of LC3 substrate | Q9Y4P1 | AID 504462 | ATG4B cleavage of LC3-PLA2, NBD-HPC fluorescence, 1 h | 0.51% of 340,000 active | inhibition, % at 8.33 µM; in the data active means inhibition above about 40%
Target sequence (Q9Y4P1 whole entry, looked up): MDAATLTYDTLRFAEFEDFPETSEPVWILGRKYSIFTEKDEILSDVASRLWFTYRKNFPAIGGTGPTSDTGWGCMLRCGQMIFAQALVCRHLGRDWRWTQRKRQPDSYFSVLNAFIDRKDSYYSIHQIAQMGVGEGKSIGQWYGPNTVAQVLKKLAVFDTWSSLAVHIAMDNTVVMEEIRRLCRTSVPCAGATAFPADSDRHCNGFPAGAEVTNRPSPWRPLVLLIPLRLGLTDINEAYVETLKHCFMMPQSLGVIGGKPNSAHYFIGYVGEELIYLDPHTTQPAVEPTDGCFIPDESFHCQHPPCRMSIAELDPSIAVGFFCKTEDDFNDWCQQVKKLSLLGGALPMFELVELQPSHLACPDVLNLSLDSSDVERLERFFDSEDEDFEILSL
tim23-1 inh – inhibits growth of tim23-1 mutant yeast | 1.3% of 330,000 active | S. cerevisiae tim23-1 growth, BacTiter-Glo luminescence, 24 h | inhibition, % at 20 µM | AID 463212;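 active means growth inhibition of the mutant yeast at or above 50%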;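 further: temperature-sensitive mutant grown at 25 °C; plate controls were DMSO-treated mutant yeast for no effect and medium wells lacking yeast for full effect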
TIM10 inh – inhibits growth of TIM10 yeast strain; S. cerevisiae TIM10 strain growth, BacTiter-Glo luminescence, 24 h; inhibition, % at 10 µM; 1.4% of 330,000 active; AID 463195;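 active means inhibition of 40% or more at the single tested concentration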;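 further: wild-type TIM10 isogenic control strain grown at permissive 25 °C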
PfHsp90 set2 – inhibits growth of yeast expressing Plasmodium falciparum Hsp90; S. cerevisiae expressing PfHsp90, BacTiter-Glo ATP, 48 h; yeast lacking PDR1 and PDR3 efflux regulators; inhibition, % at 9.4 µM; 0.32% of 310,000 active; AID 504621;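 active means every replicate shows inhibition above about 80%, whatever the replicate mean, limit read from the data; inconclusive means mean inhibition reaches the set limit but some replicate falls short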;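 further: 0% = DMSO neutral controls and 100% = 20 µM radicicol positive controls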
tim10-1 inh – inhibits growth of tim10-1 mutant yeast; 2.2% of 330,000 active; inhibition, % at 20 µM; S. cerevisiae tim10-1 ts strain growth, BacTiter-Glo, 24 h;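 active means inhibition of at least 40%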;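 further: mutant grown at 25 °C; 0% = DMSO wells with yeast and 100% = wells holding no yeast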
tim10-1 confirm – tim10-1 yeast growth inhibition, confirmed; 56% of 7,400 active; inhibition, % at 20 µM; shares compounds with tim10-1 inh; S. cerevisiae tim10-1 ts strain growth, BacTiter-Glo, 24 h;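 active means inhibition of yeast growth at or above a set limit in either of two repeat tests at 20 µM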;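 further: tim10-1 mutant grown at permissive 25 °C to find synthetic lethal compounds; 0% = DMSO yeast wells and 100% = medium wells without yeast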
TIM10 conf – confirmation of TIM10 yeast growth inhibitors; shares compounds with TIM10 inh; AID 463215; S. cerevisiae tim10 strain growth, BacTiter-Glo luminescence, 24 h; 63% of 4,600 active; inhibition, % at 10 µM;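 active means inhibition of yeast growth at or above a set limit in either of two replicates at 10 µM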;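 further: this counterscreen used the strain with wild-type TIM10; 0% = yeast with DMSO and 100% = medium wells lacking yeast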
tim23-1 confirm – confirmation of tim23-1 mutant yeast growth inhibitors. shares compounds with tim23-1 inh. S. cerevisiae tim23-1 growth, BacTiter-Glo luminescence, 24 h. inhibition, % at 20 µM. 83% of 4,400 active. AID 463218;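 active means inhibition above about 39% in either of two replicate wells at 20 µM, limit read from the data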;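 further: temperature-sensitive tim23-1 mutant grown at 25 °C; 0% = DMSO wells with yeast and 100% = medium wells without yeast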
Active calls of the source: *; ? = inconclusive; . = no result given.

SMILES	SKKanGAS inh	ATG4B inh	tim23-1 inh	TIM10 inh	PfHsp90 set2	tim10-1 inh	tim10-1 confirm	tim23-1 confirm	others
CCNC(=S)N/N=C/c1ccc(-c2ccccc2)o1	-9	-17	53*	28	-10	44*	33*	36
CC(=O)c1c(O)c2cccc3c2n(c1=O)CCC3	2	-5	54*	17	-2	41*	30*	52*
CCCCn1cnc2c([nH]c3ccccc32)c1=O	-2	3	2	-1	11	-9	.	.
O=c1c(C=NCC2CCCO2)c(-c2ccccc2)[nH]n1-c1ccc([N+](=O)[O-])cc1 (stereo not given)	9	-3	6	11	-4	11	.	.
Cc1ccc(C(C)NC(=O)C2CCCO2)cc1C (stereo not given)	6	-5	-1	3	.	-5	.	.
CC1=CC(=NOC(=O)c2cccc([N+](=O)[O-])c2)C=C(C)C1=O	1	-4	57*	20	-7	45*	36*	64*
O=C(NC1CCC(O)CC1)c1ccc2c(c1)S(=O)(=O)N=C1CCCCCN12 (stereo not given)	25	-9	0	-6	15	-15	.	.
O=C(COC(=O)c1ccc([N+](=O)[O-])o1)NCc1ccc(F)cc1	.	1	-47	-211	-29	-181	.	.
Cn1c(O)c(/C=C2\C=NN=C2c2ccccc2)sc1=S	0	2	65*	42*	-20	57*	42*	57*	TIM10 conf=42*
O=C1c2cccc3cc([N+](=O)[O-])cc(c23)C(=O)N1CC1CCCO1 (stereo not given)	5	-3	52*	15	29	41*	23	44*
Cc1nn2c(NCc3ccccn3)cc(C(C)C)nc2c1-c1ccccc1	101*	-4	60*	64*	5	45*	49*	61*	TIM10 conf=68*
CN1/C(=C\C(=O)Nc2ccc(Cl)cc2)C(C)(C)c2ccccc21	69*	7	68*	59*	37	52*	62*	78*	TIM10 conf=54*
CCc1nc2ccccc2c(C(=O)Oc2cccc3cccnc23)c1C	13	-17	2	29	-19	23	.	.
COc1ccc2c(c1)sc1nc(-c3ccccc3)cn12	19	0	60*	-1	24	40*	19	67*
O=C(Nc1ccccc1C(=O)N1CCN(c2cccc(Cl)c2)CC1)C1=CSCCO1	1	-2	29	8	8	33	.	.
Clc1ccc2[nH]c(-c3ccccc3)cc2c1	14	15	61*	39	-48	50*	45*	73*
COC(=O)c1c(C(=O)OC)c2ccccn2c1C(=O)c1ccc([N+](=O)[O-])cc1	1	1	16	16	5	9	.	.
CCCNC(=O)c1ccc2c(c1)C1C3CCC(C3)C1C(c1ccccc1)N2 (stereo not given)	6	-15	53*	37	-16	47*	44*	57*
C=CC(=O)N=c1sc2ccccc2n1-c1ccccc1	-9	-2	53*	33	-17	51*	25	15
CC1CN(C(=O)c2cccc(S(=O)(=O)Nc3cc(Cl)ccc3Cl)c2)CC(C)O1 (stereo not given)	11	-4	24	6	-9	19	.	.
O=C1OCCN1C(=O)[C@H]1[C@H](c2ccc(Cl)cc2)C(c2ccccc2)=NN1c1ccccc1	.	2	47	9	-21	31	.	.
N#C/C(=C\c1ccc[nH]1)Sc1nc2ccccc2s1	-7	17	54*	14	-32	42*	30*	48*
COc1ccc(C2C(CC(=O)O)=C(O)C(=O)N2c2ccccc2)cc1 (stereo not given)	-2	-6	22	6	-4	18	.	.
CCN(CC)C(=S)SSC(=S)N(CC)CC	6	-7	64*	50*	107*	88*	99*	99*	TIM10 conf=100*
CCOC(=O)c1c(C)n(C)c2ccc(OCC(O)CNC(CC)CO)cc12 (stereo not given)	-1	-10	5	6	14	0	.	.

Source: PubChem (several laboratories)
